The results in this text go back to ChEMBL document CHEMBL3433997, “St. Jude Leishmania screening dataset” (2016).

Structures are written as SMILES.

Common to all, as to type: functional
The target of assay [1] is Solute carrier family 2, facilitated glucose transporter member 1 (Homo sapiens) (UniProt P11166). Put plainly: ST_JUDE_LEISH: Cytotoxicity at 2uM final concentration against transgenic Leishmania Mexicana promastigotes LmGLUT1 that are glucose transport deficient and complemented with the human glucose transporter GLUT1. Activity is measured by DNA content using SYBR green in vitro.

The target in assay [2] is Hexose transporter 1 (Plasmodium falciparum) (UniProt O97467). Put plainly: ST_JUDE_LEISH: Cytotoxicity at 2uM final concentration against transgenic Leishmania Mexicana promastigotes LmPfHT that are glucose transport deficient and complemented with the Plasmodium falciparum hexose transporter. Activity is measured by DNA content using SYBR green in vitro.
Assay [3] deals with Glucose transporter (Leishmania mexicana) (UniProt O61059). The experiment in a line: ST_JUDE_LEISH: Cytotoxicity at 2uM final concentration against transgenic Leishmania Mexicana promastigotes LmGT2 that are glucose transport deficient and complemented with the L. Mexicana glucose transporter 2. Activity is measured by DNA content using SYBR green in vitro.

Chain of Solute carrier family 2, facilitated glucose transporter member 1 (Homo sapiens) (P11166 whole entry): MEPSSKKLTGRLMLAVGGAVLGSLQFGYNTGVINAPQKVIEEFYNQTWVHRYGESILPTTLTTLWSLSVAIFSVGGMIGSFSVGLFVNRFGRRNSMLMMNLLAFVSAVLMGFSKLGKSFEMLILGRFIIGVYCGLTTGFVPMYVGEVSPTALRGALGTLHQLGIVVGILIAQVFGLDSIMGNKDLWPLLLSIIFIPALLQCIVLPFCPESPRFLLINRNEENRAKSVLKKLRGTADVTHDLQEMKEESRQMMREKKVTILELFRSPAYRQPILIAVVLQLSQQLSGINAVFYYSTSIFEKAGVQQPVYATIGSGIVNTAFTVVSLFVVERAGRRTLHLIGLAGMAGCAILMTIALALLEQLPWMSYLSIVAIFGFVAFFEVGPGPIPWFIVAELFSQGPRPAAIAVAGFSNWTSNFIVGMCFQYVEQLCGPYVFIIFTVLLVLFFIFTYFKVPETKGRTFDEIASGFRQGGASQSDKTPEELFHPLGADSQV

On to `COc1cc2ccccc2c(OC)c1CCNCCCCNCCc1c(OC)cc2ccccc2c1OC`, for which the inhibition in assay [1] came to 10.9%; in assay [2], 12.1%; in assay [3], 14.6%.
On the same counts, the results for `CCc1c(CCNCCCCCCNC(C)(C)Cc2ccc3c(c2CC)OCO3)ccc(OC)c1OC` are 10%, 10.7% and 6.49%.
In the case of `Oc1cc2c(cc1CN1CCN(Cc3ccccc3F)CC1)CCC2`, the inhibition was 1.19% in assay [1], -1.37% in assay [2] and 2.62% in assay [3].
On the same counts, the results for `CCCNC(=O)Nc1ccc(N(C)c2ccnc(NC3CC3)n2)cc1` are 7%, 5.59% and 5.87%.
With `COc1cccc(-c2ccc3c(-c4ccc(F)cc4)cnc(N)c3c2)c1`, the inhibition in assay [1] was 5.2%; in assay [2], 4.32%; in assay [3] it was 2.91%.
Take `N=C(N)c1ccc2[nH]c(-c3cc4cc(C(=N)N)ccc4o3)cc2c1`: the inhibition turned out to be 2.26% in assay [1], 2.36% in assay [2] and 1.58% in assay [3].
On the same counts, the results for `NOCCCOc1ccc(Cl)cc1` are 4.86%, 3.73% and 3.9%.
On the same counts, the results for `COc1cc2nc(C)nc(Nc3ccc(Oc4ccccc4)cc3)c2cc1OC` are -2.63%, 2.09% and -1.95%.
On the same counts, the results for `NC(=O)COc1cccc2c1CCN(CCN1CCC(NC(=O)c3ccc(-c4ccc(Cl)cc4)cc3)CC1)C2` are 1.06%, 4.42% and 2.71%.
Regarding `CC(C)N1CCC(N(Cc2ccc(-c3ccc(C(F)(F)F)cc3)cc2)C(=O)Cn2c(CCc3cccc(F)c3F)cc(=O)c3c2CCC3)CC1`, the inhibition in assay [1] was found to be 3.12%; in assay [2], 4.34%; in assay [3] it was 5.2%.
For `COC(=O)c1cccc(CNCc2cccc(-c3cccc(-c4nc5cc(F)ccc5[nH]4)c3)c2)c1`, the inhibition is 5.23% in assay [1], 5.92% in assay [2] and 4.97% in assay [3].
On the same counts, the results for `COc1ccc2c(c1)Sc1ccccc1C(N1CCN(CCO)CC1)C2` (stereo not given) are 1.57%, 2.05% and 2.69%.
On the same counts, the results for `CC(CNC1CCN(CCn2c(=O)ccc3ccc(F)cc32)CC1)c1ccccc1` (stereo not given) are -1.82%, -1.07% and -0.24%.
On the same counts, the results for `Nc1nc(N)c2c(ccc3[nH]c(-c4ccccc4Cl)nc32)n1` are 77.1%, 69.7% and 61.8%.
Turning to `Cc1ccccc1C1CCN(C2CCC(NC(=O)/C=C/c3cccc(Cl)c3Cl)CC2)CC1` (stereo not given), the inhibition turned out to be 4.12% in assay [1], 1.26% in assay [2] and 4.18% in assay [3].
On the same counts, the results for `CC(C)CCNC(=O)c1cnc2c(O)cccc2c1Nc1cccc(NC(=O)c2ccc(F)cc2)c1` are 4.52%, 7.98% and 0.01%.
In the case of `c1cncc(CCNCc2cccc(-c3ccc(-c4nc5ccccc5[nH]4)s3)c2)c1`, the inhibition in assay [1] was 7.99%; in assay [2], 7.19%; in assay [3] it was 4.65%.
As to `Cn1c(CN2CCC(N3CCc4cc(NC(=O)c5ccco5)ccc43)C2)cc2ccccc21` (stereo not given), the inhibition in assay [1] turned out to be 5.51%; in assay [2], 4.84%; in assay [3], 5.36%.
Regarding `CN(C)CCOc1cc(NC(=O)Nc2ccc(-c3ccccc3)cc2)ccc1I`, the inhibition in assay [1] worked out at 12.5%; in assay [2], 12.7%; in assay [3], 12.6%.
On the same counts, the results for `COC(=O)C(Cc1ccccc1)NC(=O)NC1CCN(c2ccnc(Nc3ccc(F)cc3)n2)C1` (stereo not given) are 1.44%, 0.86% and 3.07%.
On to `CCC1(CC)NC(N)=NC(=N)N1OCc1ccc(Cl)c(Cl)c1`, for which the inhibition amounted to 4.32% in assay [1], 3.75% in assay [2] and 4.43% in assay [3].
On the same counts, the results for `CN(C)C1CCN(Cc2ccc(N3CCN(Cc4cccc5[nH]ccc45)CC3)nc2)CC1` are 2.41%, 1.46% and 2.99%.
On the same counts, the results for `COc1cc2nc(NCCCOC(C)C)n3nc(-c4ccccc4)nc3c2cc1OC` are 11.4%, 10.4% and 7.73%.
`CC(C)(C)C1=CC(=NNC(=O)c2ccncc2)C=C(C(C)(C)C)C1=O`: the results for the inhibition in assay [1], in assay [2] and in assay [3] were 11.8%, 14% and -0.13%, respectively.
On to `CN1CCN(CCCSc2ccc3c(c2)ncn3-c2cc(OCc3ccccc3C(F)(F)F)c(C(N)=O)s2)CC1`, for which the inhibition in assay [1] amounted to 8.47%; in assay [2], 11.1%; in assay [3] it was 0.97%.
On the same counts, the results for `CN(C)c1ccc(CN2CCC(NC(=O)c3ccc(-c4ccccc4F)s3)CC2)cc1` are -0.33%, -1.02% and -6.69%.
On the same counts, the results for `COc1ccc(CCON2C(=N)N=C(N)NC2(C)C)cc1OC` are 2.04%, 2.62% and 3.2%.
On the same counts, the results for `C[C@H](Cc1ccc(C[C@@H](C)NC[C@H](O)c2cccc(Cl)c2)cc1)NC[C@H](O)COc1ccccc1` are 1.99%, 1.95% and 3.59%.
`CN(C)CCOc1cc(NC(=O)Nc2ccc(-c3ccncc3)c(C(F)(F)F)c2)ccc1Cl`: the values for the inhibition in assay [1], in assay [2] and in assay [3] were 9.9%, 9.02% and 9.08%, respectively.
On the same counts, the results for `CC(C)CNC(=O)c1ccnc(-c2ccc(CNCCCc3ccccc3)cc2)c1` are 2.32%, 3.19% and 2.74%.
On the same counts, the results for `O=C(Nc1ccc(OC2CCN(Cc3ccccc3)C2)c(Cl)c1)c1ccc(F)cc1` (stereo not given) are -5.06%, 1.99% and 4.21%.
With `COc1ccc(N2CCN(CCCC/C=C/c3ccc(NC(=O)c4cc(Cl)cc(Cl)c4)cc3)CC2)c(OC)c1`, the inhibition in assay [1] was found to be 2.58%; in assay [2] it was 1.17%; in assay [3], 0.93%.
On the same counts, the results for `Cc1ccccc1NC(=S)NC1CCN(CCCCCNC(=O)/C=C/c2ccc(Cl)c(Cl)c2)CC1` are 5.52%, 4.69% and 2.71%.
On the same counts, the results for `CC(C)C[C@H]1C(=O)N[C@H](C2Cc3ccccc3C2)C(=O)N1[C@@H](C(=O)Nc1ccccc1OCc1ccccc1)c1ccc(F)cc1F` are 0.86%, -0.17% and -0.16%.
On to `COc1ccc(Cc2cnc3nc(N)nc(N)c3c2C)cc1`, for which the inhibition is 39.5% in assay [1], 49.3% in assay [2] and 41.3% in assay [3].

A word on the inhibition: it is the drop in the measured response relative to a control, in per cent.
